FMDV inh – blocks foot and mouth disease virus; AID 1159524; FMDV antiviral cell-based qHTS; hit rate 1.2% among 410,000; Potency, µM (titrated, usually from 57.9 µM), without a hit: at the highest dose activity change, negative = inhibition, actives largely listed as inhibitors; calls by dose curve; tested in HEK293T cells; note: read-out not given here; potency is the fitted concentration of half-maximal effect; % is set by controls: 0 for no effect and ±100 for the full control effect; nearly all actives have a fitted effect of over 45% in size
SARS PLP yeast – SARS-CoV PLP inhibition in yeast | S. cerevisiae expressing SARS-CoV PLpro, growth rescue | Potency, µM (top dose mostly 32.9 µM), for inactives: at the highest dose activity, positive = growth rescue, most hits filed as activators | hit rate 0.19% among 330,000 | AID 485353; calls by dose curve; note: potency is the fitted concentration of half-maximal effect; 0% is about no effect; nearly all actives have a fitted effect of over 55% in size
HCMV antiviral – human cytomegalovirus inhibition; HFF cells, HCMV-luciferase reporter, 72 h; active compounds read low; activity change, negative = inhibition, % at 57.5 µM; hit rate 4.5% among 410,000; in the data active = activity change below about -60%; inconclusive = no clear call, values can overlap the other calls; inactive = above about -39%; note: % is set by controls: 0 for no effect and ±100 for the full control effect
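After 16 h attachment at 37C, HFF cells received test compound and HCMV-luciferase (1 PFU/cell); reporter luminescence read 72 h later, data normalized against buffer-only and known inhibitor Salinomycin.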
Marburg entry inh – blocks Marburg virus binding to or entry into cells. Potency, µM (top dose mostly 37.8 µM), for inactives: top-dose activity change, negative = inhibition, actives largely listed as inhibitors. AID 540276. Marburg virus pseudotyped entry inhibition, cell reporter. hit rate 1.8% among 300,000; calls by dose curve; tested in HEK293 cells; note: potency is the fitted concentration of half-maximal effect; % is set by controls: 0 for no effect and ±100 for the full control effect
LASV entry inh – Lassa virus entry inhibition; Lassa virus pseudotype entry inhibition, cell reporter; Potency, µM (top dose mostly 37.9 µM), without a hit: top-dose activity change, negative = inhibition, hits mostly inhibitors; hit rate 1.2% among 300,000; AID 540256; calls by dose curve; tested in HEK293 cells; note: potency is the fitted concentration of half-maximal effect; % is set by controls: 0 for no effect and ±100 for the full control effect; nearly all actives have a fitted effect of over 50% in size
HCV inh – HCV inhibition | Huh7.5.1 HCVcc-Cre infection, luciferase reporter, 44 h | Potency, µM (doses to about 41.8 µM), without a hit: top-dose activity change, negative = inhibition, hits mostly inhibitors | hit rate 3.4% among 340,000 | AID 651820; active = well fitted inhibition curve with a large enough effect; inconclusive = small, poorly fitted or top-dose-only effect, or another doubt; inactive = no such curve, though single readings can be large or run the other way; note: potency is the fitted concentration of half-maximal effect; % is set by controls: 0 for no effect and ±100 for the full control effect
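Infectious HCV cell culture screen: compound-treated cells (1,000/well, pre-plated 4 h) are infected with HCVcc-Cre at roughly 0.5 moi and grown 44 h. Infection is quantified by luciferase signal after 15 min substrate incubation at room temperature.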
* = called active by the depositor; ? = inconclusive; . = no result shown; [ ] = another dose, or the depositor's remark. Shown are actives, neighbours in structure and some others; about 8% of the full set was active somewhere.

SMILES | FMDV inh | SARS PLP yeast | HCMV antiviral | Marburg entry inh | LASV entry inh | HCV inh
O=C(CCl)Nc1sccc1C(=O)c1ccccc1 | 20µM* | . | -14 | 9%[46.1 µM] | 9% | 2%
Cc1ccc(-c2c(C(=O)NCCc3ccc(Cl)cc3)oc(=O)c3ccccc23)cc1 | -27% | . | -4 | ? | 27%[46.1 µM] | .
O=C(O)c1cccc(N2C(=O)c3cc([N+](=O)[O-])cc4cc([N+](=O)[O-])cc(c34)C2=O)c1 | 35µM* | 5% | -18 | . | . | ?
COC(=O)C1=C(C)Nc2c(c(=O)n(C)c(=O)n2C)C1c1ccncc1 (stereo unspecified) | -20% | 14% | 3 | 14% | 10% | 20%
O=C1CSc2ccc(S(=O)(=O)N3CCN(c4ccccc4F)CC3)cc2N1 | ? | 0% | -76* | . | . | ?
CCN(CC)CCCNC(=O)c1c(C)oc2ncn(CC(C)C)c(=O)c12 | 14% | . | 12 | . | 3%[46.1 µM] | .
CC(CN1CCc2nnc(CNC(=O)c3cccc(F)c3)n2CC1)c1ccccc1 (stereo unspecified) | -6% | . | . | . | . | .
C/C(=N/NC(=O)c1ccncc1)c1ccc(NC(=O)c2ccc(Cl)cc2Cl)cc1 | 5% | -3% | 36 | ? | 1%[46.1 µM] | -2%
CCOC(=O)c1c(C)n(-c2ccc(F)cc2)c2ccc(O)cc12 | ? | 1% | . | . | . | 8.9µM*
CN(C1=C(NC(=O)c2ccccc2)C(=O)c2ccccc2C1=O)C1CCS(=O)(=O)C1 (stereo unspecified) | 10µM* | -8% | -99* | ? | ? | ?
CCOC(=O)c1c(-c2ccccc2)csc1NC(=O)CSc1nc(C)cc(C)n1 | ? | -17% | -82* | ? | ? | ?
Cc1ccc2c(c1)c(=O)c(S(=O)(=O)c1ccc(F)cc1)cn2CC(=O)Nc1ccc2c(c1)OCO2 | 22% | . | -10 | -22%[46.1 µM] | 1%[46.1 µM] | .
N#Cc1c(-c2ccc(F)cc2)nc2n(c1=O)CCS2 | 1% | -20% | -17 | -7% | -6% | 22µM*
Cc1cc(C)n(-c2nc(NCCN(C)C)c3c4c(sc3n2)COC(C)(C)C4)n1 | -8% | -1% | ? | 7.1µM* | 13µM* | ?
O=C(CCC(=O)Nc1cccc([N+](=O)[O-])c1)N/N=C/c1cccs1 | 12% | 2% | 8 | . | . | -17%
CCOc1ccc(S(=O)(=O)Nc2ccc(C(=O)N(CC)CC(=O)NCc3cccs3)cc2)cc1 | -13% | . | -72* | . | . | .
CC(C)CN(CC(C)C)c1nc(-c2ccc(Cl)cc2)nc2ccccc12 | -21% | . | 21 | 8%[46.1 µM] | 12%[46.1 µM] | .
Cc1ccc(C(=O)c2ccccc2C(=O)OCC(=O)NCCc2ccccc2)cc1 | 0% | -21% | -67* | ? | -25% | -28%
Cc1ccc(C(=O)Nc2ccccc2)cc1S(=O)(=O)Nc1ccccc1 | 57% | . | 2 | ? | -4%[46.1 µM] | .
O=C(c1ccc(COc2ccccc2Cl)o1)N1CCN(c2ccccc2)CC1 | -16% | -3% | 29 | . | . | ?
Cc1ccc(-c2nc3ncccc3o2)cc1NC(=O)c1ccc([N+](=O)[O-])o1 | -19% | -2% | . | 10%[46.1 µM] | 0%[46.1 µM] | 3%
O=C1CC(C(=O)N2CCCC(c3nc(-c4ccncc4)ncc3-c3ccccc3)C2)C2(CCCCC2)O1 (stereo unspecified) | -4% | . | . | . | . | .
O=C(N/N=C/c1ccccc1)c1sccc1OCc1ccc(F)cc1 | -10% | -3% | -62* | ? | -12% | ?
Oc1ccccc1Nc1nc(NCc2ccccc2)c2ccccc2n1 | ? | -4% | ? | ? | ? | 11µM*
COc1ccccc1-n1c(-c2ccccc2)c[n+]2c1CCc1ccccc1-2 | 3.2µM* | -6% | -100* | ? | 2.8µM* | 4µM*
SMILES | FMDV inh | SARS PLP yeast | HCMV antiviral | Marburg entry inh | LASV entry inh | HCV inh
CC(C)C[C@@H](C(=O)NC1CCN(Cc2ccccc2)CC1)N1C(=O)N2CCc3c([nH]c4ccccc34)[C@@]2(C)C1=O | ? | -3% | 7 | . | . | ?
Cn1c(/C(C#N)=C/c2ccc(O)cc2)nc2ccccc21 | 16% | -1% | 16 | . | . | -11%
CC(C)c1ccc(N2C(=O)CC(Sc3ncn[nH]3)C2=O)cc1 (stereo unspecified) | -29% | -35% | 6 | -23% | 2% | 15%
O=C(Nc1ccc(Cl)cc1)Nc1nnc(-c2ccncc2)s1 | ? | 11% | -67* | ? | 4µM* | ?
COc1ccc(-c2noc3c2-c2nc(-c4ccc(C)cc4)sc2CC3)cc1 | -24% | . | ? | . | . | 16%
COc1cc(CNCCN2CCOCC2)ccc1OCc1ccc(Cl)cc1Cl | -20% | -24% | -85* | ? | ? | ?
COc1cc(NC(=O)c2ccc(Cl)cc2)c2ncccc2c1 | -24% | -1% | 34 | . | . | ?
Cc1cccc(NC(=S)NCCc2c[nH]c3ccccc23)c1 | 13% | 29% | -80* | ? | ? | -13%
Cc1nn(S(=O)(=O)c2ccc(Cl)cc2)c(C)c1S(=O)(=O)N1CCCCCC1 | ? | . | 4 | . | 5%[46.1 µM] | .
O=C(Nc1ccc(C(=O)OCc2cc(=O)n3nc(C4CC4)sc3n2)cc1)c1ccccc1 | ? | . | 6 | . | 15%[46.1 µM] | .
COc1ccc(COC(=O)N/C=C/c2ccco2)cc1 | 10% | 0% | -12 | 2%[46.1 µM] | 1.2µM* | 4%
CN(C)CC(C)(C)CNC(=O)c1cnn(-c2nccc(-c3ccc4c(c3)OCO4)n2)c1-c1ccco1 | -4% | . | . | . | . | .
COc1ccc(S(=O)(=O)N2CCOCC2)cc1NC(=O)CSc1ccccc1 | 17% | 3% | -23 | -15% | 0% | .
COc1ccc(CNC[C@H]2O[C@@H](n3ccc(=O)[nH]c3=O)[C@H](O)[C@@H]2O)cc1OC | -3% | . | -13 | . | . | 6.3µM*
O=C(/C=C/c1cccc([N+](=O)[O-])c1)n1cnc2ccccc21 | 14µM* | 1% | -99* | ? | ? | ?
O=C(N[C@@H](Cc1ccccc1)c1nc2ccccc2[nH]1)c1ccc([N+](=O)[O-])cc1 | . | . | -3 | . | . | .
COc1ccc2sc(N(CCCN(C)C)C(=O)c3ccc(S(=O)(=O)N(C)Cc4ccccc4)cc3)nc2c1 | -24% | -5% | -36 | ? | ? | 10µM*
NC(=O)C1CCN(C(=O)CN2C(=O)c3ccccc3S2(=O)=O)CC1 | 41% | -6% | 40 | 3% | -2% | 12%

Screens: PubChem, National Center for Advancing Translational Sciences (NCATS)
